Experiments:
Experiment in all cases: log2 ratio of Biotin-Ahx-Ub-VS probe labelling (fragment/DMSO); higher = less target engagement (more negative = stronger competition), active = hit call of the paper (q ≤ 0.05, log2 ratio ≤ -1)
Details in all cases: compound concentration: 200 uM; treatment time: 3 h
USP34 = USP34 (UniProt Q70CQ2)
In short: (§1)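 Each value is an average log2 ratio of fragment to vehicle, tested by unpaired t-test. The underlying Spectronaut label-free quantities were global-median-normalised, and only proteins with ≥2 unique peptides were included. Triplicate HEK293T lysate samples (495 µg) were exposed to fragment at 200 µM or vehicle for 3 h, then to Biotin-Ahx-Ub-VS at 0.5 µM final for 1 h, before NeutrAvidin enrichment of labelled DUBs, LysC and trypsin digestion, and diaPASEF LC-MS/MS.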

USP36 = target: T1, USP36 (UniProt Q9P275)
T1 sequence (whole entry): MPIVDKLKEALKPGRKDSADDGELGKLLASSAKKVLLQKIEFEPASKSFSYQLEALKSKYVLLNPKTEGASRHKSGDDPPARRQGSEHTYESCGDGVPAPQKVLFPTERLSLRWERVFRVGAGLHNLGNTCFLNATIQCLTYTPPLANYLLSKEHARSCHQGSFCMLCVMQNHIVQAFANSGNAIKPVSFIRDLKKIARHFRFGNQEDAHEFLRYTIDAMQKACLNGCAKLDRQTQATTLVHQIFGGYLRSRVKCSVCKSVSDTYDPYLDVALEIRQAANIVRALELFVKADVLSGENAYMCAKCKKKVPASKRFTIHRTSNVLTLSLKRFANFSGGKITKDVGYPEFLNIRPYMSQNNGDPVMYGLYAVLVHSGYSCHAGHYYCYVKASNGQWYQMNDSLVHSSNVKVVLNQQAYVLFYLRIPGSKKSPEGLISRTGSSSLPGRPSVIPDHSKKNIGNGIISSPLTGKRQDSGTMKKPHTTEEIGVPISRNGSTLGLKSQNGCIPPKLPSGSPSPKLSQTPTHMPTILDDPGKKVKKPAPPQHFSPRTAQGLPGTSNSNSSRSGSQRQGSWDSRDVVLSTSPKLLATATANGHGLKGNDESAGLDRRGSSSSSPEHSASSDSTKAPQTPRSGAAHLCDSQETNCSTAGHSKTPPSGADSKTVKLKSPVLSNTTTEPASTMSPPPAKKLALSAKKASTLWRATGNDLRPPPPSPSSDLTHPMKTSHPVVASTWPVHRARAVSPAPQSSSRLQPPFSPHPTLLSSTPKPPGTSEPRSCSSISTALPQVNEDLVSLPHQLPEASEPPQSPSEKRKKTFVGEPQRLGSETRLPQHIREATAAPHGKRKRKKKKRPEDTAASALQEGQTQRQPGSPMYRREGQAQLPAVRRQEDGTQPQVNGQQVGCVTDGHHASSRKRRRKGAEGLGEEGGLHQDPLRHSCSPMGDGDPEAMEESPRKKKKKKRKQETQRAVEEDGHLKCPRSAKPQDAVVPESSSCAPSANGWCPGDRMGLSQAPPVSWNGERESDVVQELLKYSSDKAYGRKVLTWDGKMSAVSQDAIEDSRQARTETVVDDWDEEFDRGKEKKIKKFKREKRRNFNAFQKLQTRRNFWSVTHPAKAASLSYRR
In short: as §1

USP38 = target: T2, USP38 (UniProt Q8NB14)
T2 sequence (whole entry): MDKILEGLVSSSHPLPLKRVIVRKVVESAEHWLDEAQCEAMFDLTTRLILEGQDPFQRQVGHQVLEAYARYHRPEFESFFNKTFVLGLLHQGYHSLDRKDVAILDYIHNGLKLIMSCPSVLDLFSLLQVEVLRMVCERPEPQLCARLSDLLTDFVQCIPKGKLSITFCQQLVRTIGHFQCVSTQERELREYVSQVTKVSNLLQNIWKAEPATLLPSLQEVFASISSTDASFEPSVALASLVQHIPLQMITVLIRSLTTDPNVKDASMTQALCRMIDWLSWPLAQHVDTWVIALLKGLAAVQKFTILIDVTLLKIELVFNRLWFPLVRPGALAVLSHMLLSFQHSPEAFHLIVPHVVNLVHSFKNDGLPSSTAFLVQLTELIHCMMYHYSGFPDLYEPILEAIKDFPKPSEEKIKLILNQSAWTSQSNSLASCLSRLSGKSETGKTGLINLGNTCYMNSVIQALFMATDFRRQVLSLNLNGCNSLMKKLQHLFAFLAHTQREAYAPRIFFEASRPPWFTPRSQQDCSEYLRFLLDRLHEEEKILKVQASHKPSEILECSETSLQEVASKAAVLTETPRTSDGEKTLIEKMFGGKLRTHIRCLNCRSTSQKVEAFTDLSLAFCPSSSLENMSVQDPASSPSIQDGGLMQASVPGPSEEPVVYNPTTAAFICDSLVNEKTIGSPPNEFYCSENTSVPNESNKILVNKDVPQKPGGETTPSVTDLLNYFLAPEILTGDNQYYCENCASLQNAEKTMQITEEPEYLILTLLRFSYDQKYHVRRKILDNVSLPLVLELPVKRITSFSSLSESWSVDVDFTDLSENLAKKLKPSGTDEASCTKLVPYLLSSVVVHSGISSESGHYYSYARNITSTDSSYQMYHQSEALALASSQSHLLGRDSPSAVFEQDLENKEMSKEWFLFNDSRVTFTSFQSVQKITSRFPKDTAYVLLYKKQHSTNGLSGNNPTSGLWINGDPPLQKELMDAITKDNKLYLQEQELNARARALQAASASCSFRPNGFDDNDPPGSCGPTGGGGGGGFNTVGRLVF
In short: as §1

USP39 = target: T3, USP39 (UniProt Q53GS9)
T3 sequence (whole entry): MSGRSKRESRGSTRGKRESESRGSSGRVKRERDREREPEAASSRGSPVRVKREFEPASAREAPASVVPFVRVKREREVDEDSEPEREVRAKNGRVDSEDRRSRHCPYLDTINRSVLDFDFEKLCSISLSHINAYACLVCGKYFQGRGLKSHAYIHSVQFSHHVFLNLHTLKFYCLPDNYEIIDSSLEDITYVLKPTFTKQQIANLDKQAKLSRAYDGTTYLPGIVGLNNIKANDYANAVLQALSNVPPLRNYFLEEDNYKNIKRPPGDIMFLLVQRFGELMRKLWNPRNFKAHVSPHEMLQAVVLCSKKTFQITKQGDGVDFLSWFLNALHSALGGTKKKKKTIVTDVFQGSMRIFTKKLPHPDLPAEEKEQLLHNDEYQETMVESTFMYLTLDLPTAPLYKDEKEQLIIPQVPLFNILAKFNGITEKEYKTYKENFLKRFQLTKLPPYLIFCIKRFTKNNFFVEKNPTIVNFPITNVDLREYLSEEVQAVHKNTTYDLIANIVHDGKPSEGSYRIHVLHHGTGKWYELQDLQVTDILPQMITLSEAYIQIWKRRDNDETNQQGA
In short: as §1

USP4 = target: T4, USP4 (UniProt Q13107)
T4 sequence (whole entry): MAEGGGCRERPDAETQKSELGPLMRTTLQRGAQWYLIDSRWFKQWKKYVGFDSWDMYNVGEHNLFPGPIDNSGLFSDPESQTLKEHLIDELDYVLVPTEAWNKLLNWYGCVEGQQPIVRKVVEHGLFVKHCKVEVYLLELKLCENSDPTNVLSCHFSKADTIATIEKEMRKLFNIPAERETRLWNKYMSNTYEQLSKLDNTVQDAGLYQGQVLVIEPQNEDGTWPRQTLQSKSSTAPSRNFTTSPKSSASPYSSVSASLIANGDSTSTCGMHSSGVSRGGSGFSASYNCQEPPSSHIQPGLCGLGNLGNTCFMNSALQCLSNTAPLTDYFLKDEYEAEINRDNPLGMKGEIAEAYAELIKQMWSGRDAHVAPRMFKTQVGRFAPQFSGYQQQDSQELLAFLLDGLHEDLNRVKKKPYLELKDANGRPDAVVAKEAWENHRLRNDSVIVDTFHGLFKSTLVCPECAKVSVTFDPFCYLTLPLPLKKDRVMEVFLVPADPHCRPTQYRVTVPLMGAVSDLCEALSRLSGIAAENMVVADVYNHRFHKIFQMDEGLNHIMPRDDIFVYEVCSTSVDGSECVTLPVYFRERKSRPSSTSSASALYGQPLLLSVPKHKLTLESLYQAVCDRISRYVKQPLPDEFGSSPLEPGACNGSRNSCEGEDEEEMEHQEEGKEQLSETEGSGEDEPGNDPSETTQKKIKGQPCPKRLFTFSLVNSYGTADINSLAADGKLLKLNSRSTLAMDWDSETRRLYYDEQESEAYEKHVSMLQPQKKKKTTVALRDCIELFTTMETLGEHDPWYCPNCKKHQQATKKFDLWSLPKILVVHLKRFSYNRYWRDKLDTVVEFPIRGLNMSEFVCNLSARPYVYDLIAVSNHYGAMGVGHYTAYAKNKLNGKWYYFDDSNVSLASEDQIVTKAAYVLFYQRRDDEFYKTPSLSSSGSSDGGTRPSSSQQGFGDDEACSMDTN
In short: as §1

Measured: log2 ratio of Biotin-Ahx-Ub-VS probe labelling

Chain of USP34 (Q70CQ2 whole entry, the tested form may be a part): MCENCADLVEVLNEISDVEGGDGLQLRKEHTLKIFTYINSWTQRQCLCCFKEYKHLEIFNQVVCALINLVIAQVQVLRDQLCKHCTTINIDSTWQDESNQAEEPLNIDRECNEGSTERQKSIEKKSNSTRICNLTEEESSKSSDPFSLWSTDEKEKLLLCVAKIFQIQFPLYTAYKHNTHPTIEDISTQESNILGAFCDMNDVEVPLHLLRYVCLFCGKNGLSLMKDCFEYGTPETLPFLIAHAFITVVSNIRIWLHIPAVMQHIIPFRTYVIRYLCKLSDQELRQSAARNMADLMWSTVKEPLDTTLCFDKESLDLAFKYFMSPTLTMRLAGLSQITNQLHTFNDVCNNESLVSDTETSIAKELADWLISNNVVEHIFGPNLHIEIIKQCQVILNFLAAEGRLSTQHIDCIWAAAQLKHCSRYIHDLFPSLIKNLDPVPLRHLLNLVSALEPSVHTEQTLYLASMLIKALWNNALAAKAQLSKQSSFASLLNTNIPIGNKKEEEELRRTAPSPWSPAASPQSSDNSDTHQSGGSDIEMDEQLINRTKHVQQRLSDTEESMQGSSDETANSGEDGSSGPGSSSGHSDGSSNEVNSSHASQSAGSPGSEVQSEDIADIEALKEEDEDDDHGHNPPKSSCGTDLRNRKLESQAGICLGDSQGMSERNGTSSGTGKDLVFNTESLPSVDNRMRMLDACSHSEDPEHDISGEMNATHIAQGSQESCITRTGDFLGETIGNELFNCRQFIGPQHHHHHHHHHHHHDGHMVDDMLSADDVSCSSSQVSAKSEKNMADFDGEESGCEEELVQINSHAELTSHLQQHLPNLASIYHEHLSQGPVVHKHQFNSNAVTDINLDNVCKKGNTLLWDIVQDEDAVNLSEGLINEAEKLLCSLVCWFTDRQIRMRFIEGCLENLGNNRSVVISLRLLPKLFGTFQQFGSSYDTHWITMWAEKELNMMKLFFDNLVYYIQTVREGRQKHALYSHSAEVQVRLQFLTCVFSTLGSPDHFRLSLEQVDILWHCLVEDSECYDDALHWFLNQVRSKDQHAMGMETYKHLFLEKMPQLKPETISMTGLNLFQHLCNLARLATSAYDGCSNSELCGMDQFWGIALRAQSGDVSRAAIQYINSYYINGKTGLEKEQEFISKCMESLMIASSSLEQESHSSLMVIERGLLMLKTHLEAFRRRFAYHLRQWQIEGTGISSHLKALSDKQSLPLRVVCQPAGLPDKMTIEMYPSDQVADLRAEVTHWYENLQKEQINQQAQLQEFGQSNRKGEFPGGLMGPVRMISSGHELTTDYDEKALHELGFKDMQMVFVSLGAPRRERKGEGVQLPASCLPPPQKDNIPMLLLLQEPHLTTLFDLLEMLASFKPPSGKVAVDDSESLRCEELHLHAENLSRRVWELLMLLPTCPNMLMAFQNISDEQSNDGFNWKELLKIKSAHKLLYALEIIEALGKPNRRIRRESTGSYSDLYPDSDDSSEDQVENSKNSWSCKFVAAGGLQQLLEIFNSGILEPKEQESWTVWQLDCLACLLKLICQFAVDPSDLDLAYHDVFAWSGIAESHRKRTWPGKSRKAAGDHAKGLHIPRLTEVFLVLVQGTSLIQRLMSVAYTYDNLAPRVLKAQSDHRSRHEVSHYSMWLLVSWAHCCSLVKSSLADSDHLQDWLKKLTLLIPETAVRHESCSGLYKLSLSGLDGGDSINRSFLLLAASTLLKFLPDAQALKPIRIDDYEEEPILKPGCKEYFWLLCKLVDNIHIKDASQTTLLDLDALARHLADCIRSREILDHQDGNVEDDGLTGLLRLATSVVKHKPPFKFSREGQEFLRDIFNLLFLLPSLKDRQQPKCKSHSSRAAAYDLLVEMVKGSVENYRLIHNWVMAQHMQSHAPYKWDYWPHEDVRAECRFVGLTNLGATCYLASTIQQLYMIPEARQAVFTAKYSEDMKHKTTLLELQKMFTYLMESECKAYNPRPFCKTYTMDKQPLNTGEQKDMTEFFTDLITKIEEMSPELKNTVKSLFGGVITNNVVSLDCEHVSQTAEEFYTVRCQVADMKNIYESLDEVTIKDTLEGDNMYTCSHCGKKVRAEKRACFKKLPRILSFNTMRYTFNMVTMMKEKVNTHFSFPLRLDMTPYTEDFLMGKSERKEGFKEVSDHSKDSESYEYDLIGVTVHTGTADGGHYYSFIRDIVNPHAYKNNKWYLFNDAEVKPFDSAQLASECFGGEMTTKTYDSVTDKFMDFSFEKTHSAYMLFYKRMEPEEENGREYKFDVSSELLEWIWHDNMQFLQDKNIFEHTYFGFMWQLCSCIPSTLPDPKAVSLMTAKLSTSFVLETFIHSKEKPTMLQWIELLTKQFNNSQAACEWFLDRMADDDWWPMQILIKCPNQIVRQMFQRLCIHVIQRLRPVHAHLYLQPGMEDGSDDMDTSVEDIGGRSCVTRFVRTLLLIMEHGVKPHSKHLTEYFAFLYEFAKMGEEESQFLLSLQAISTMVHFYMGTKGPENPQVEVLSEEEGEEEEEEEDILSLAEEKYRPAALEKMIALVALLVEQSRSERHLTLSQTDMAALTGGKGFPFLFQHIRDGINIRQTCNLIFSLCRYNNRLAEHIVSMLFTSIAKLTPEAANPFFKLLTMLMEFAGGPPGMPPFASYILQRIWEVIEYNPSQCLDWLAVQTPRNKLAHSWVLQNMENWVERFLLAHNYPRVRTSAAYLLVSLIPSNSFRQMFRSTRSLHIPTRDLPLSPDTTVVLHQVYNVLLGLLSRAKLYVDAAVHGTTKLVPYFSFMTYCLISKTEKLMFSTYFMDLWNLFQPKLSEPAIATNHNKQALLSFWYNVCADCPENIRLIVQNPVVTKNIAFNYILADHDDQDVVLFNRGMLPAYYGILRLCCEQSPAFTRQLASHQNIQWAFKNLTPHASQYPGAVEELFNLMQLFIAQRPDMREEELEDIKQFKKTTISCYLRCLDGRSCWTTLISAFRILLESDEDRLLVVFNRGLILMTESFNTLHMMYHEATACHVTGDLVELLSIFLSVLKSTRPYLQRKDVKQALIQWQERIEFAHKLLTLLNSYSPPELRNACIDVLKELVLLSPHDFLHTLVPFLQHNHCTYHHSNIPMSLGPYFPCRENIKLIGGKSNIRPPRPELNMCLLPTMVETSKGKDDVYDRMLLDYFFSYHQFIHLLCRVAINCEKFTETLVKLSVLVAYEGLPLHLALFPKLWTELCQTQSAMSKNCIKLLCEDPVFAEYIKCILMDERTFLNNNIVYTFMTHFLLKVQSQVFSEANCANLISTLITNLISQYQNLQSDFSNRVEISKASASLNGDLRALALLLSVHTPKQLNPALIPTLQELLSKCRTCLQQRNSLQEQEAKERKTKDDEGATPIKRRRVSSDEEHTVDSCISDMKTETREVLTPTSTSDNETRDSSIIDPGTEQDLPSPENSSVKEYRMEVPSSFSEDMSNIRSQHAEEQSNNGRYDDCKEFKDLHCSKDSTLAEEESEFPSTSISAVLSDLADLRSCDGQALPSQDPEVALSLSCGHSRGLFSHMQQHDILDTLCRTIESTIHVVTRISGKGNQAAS

CCC(NC(=O)CCl)c1ccc(Cl)cc1 (stereo not given)
inactive: USP34 -0.142 | USP36 -0.231 | USP38 0.0692 | USP39 0.0269 | USP4 0.0111

— the supplement of paper PMC11732987, “Enantioselective OTUD7B fragment discovery through chemoproteomics screening and high-throughput optimisation” (Communications Chemistry, 2025)
